In PubChem BioAssay (Tox21):
Values joined by “and” are separate entries in the source; they are usually repeats but may differ in a detail not shown here. Equal values may be shown once. Inconclusive results are not listed. Active and inactive are the calls of the source. Unless noted, the call rests on the fitted dose curve; in most records, active means well fitted curve in the direction sought with a large enough effect in the repeat runs; inconclusive means weak or mixed curves; inactive means no such curve, though single readings can be large; an effect the other way counts as inactive or inconclusive.

Columns and labels:
[1] = qHTS assay for small molecule agonists of the p53 signaling pathway (AID 651631; calls by dose curve; further: nearly all actives have a fitted effect of over 15% in size)
Summary of the method: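 Stably transfected HCT-116 cells (beta-lactamase behind p53 response elements) get compounds after a 5 h settling period; 16 h later at 37 °C, FRET substrate is loaded and fluorescence read after 2 h.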

[2] = qHTS assay for small molecules that induce genotoxicity in human embryonic kidney cells expressing luciferase-tagged ATAD5 (AID 651632); further: nearly all actives have a fitted effect of over 15% in size
Summary of the method: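 HEK293T cells carrying luciferase-tagged ATAD5 were given compound or DMSO vehicle and incubated 16 hr at 37C, 5% CO2. Luciferase activity was read after 30 min at room temperature with Amplite; a rise signals genotoxic stress.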

[3] = qHTS assay for small molecule agonists of the p53 signaling pathway - cell viability (AID 651633; calls by dose curve;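 further: p53RE-bla HCT reporter cells with a stable beta-lactamase p53 reporter; nearly all actives have a fitted effect of over 30% in size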)
Summary of the method: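 p53RE-bla cells were treated with compound for 16 hours at 37 C. Cytotoxicity was then measured as CellTiter-Glo luminescence after 30 min at room temperature.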

[4] = qHTS assay for small molecules that induce genotoxicity in human embryonic kidney cells expressing luciferase-tagged ATAD5 - cell viability (AID 651634; calls by dose curve; further: nearly all actives have a fitted effect of over 25% in size)
Summary of the method: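 HEK293T cells carrying luciferase-tagged ATAD5, 2,000 cells/well, exposed to compound for 15.5 hr at 37C. Viability read as live-cell protease activity by CellTiter-Fluor fluorescence after 30 min at 37C.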

[5] = qHTS assay for small molecule disruptors of the mitochondrial membrane potential - cell viability (AID 720634; calls by dose curve;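 further: human HepG2 liver cancer cells; nearly all actives have a fitted effect of over 20% in size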)
Summary of the method: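 HepG2 cells, 2,000 per well, attached overnight, then treated 1 hr at 37 C, 5% CO2. Viability read as ATP by CellTiter-Glo luminescence after 30 min at room temperature. Read in the same wells as the m-MPI membrane-potential dye assay.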

[6] = qHTS assay for small molecule disruptors of the mitochondrial membrane potential (AID 720635)
Summary of the method: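 HepG2 cells exposed to compound 1 hr at 37C, then Mito-MPS dye 30 min. Ratio read of aggregate (540/590 nm) versus monomer (490/535 nm) fluorescence.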

[7] = qHTS assay to test for compound auto fluorescence at 590 nm (red) in HepG2 cells (AID 720674)
Summary of the method: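 HepG2 cells, 2,000 per well in MEM with 10% FBS, attached overnight at 37 C, then got 23 nL compound or DMSO. After 1 hr at 37 C, 5% CO2, red fluorescence was read at 540/590 nm against Rose Bengal sodium as reference.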

[8] = qHTS assay to test for compound auto fluorescence at 535 nm (green) in HepG2 cells (AID 720675)
[9] = qHTS assay to test for compound auto fluorescence at 460 nm (blue) in HEK293 cells (AID 720678)
Summary of the method: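 Measured: blue fluorescence (Ex 405/Em 460 nm) of compound-treated HEK293 cells, incubated overnight at 37C with 5% CO2 and scaled to triamterene equivalents.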

[10] = qHTS assay to test for compound auto fluorescence at 590 nm (red) in HEK293 cells (AID 720679)
Summary of the method: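 Using HEK293 cells at 2,000 per well, the screen added 23 nL of each compound after cell attachment and incubated overnight (37C, 5% CO2). The plate reader then captured red-label fluorescence, Ex/Em 540/590nm.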

[11] = qHTS assay to test for compound auto fluorescence at 535 nm (green) in HEK293 cells (AID 720680)
[12] = qHTS assay to test for compound auto fluorescence at 460 nm (blue) in HEK293 cell free culture (AID 720681)
Summary of the method: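 Compounds were added to cell-free DMEM with 10% FBS and fluorescence read directly. The blue channel used 405 nm excitation and 460 nm emission, with triamterene as the reference fluorophore.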

[13] = qHTS assay to test for compound auto fluorescence at 535 nm (green) in HEK293 cell free culture (AID 720682)
Summary of the method: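 Using fluorescein as calibrant, autofluorescence was quantified at 485/535 nm in cell-free DMEM containing 10% FBS after pintool addition of compound or vehicle.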

[14] = qHTS assay to test for compound auto fluorescence at 460 nm (blue) in HepG2 cell free culture (AID 720685)
Summary of the method: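 Compound (23 nL) or DMSO pinned into cell-free MEM with 10% FBS; blue fluorescence read at 405/460 nm excitation/emission, expressed as auto-fluorescence equivalency to triamterene.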

[15] = qHTS assay to test for compound auto fluorescence at 535 nm (green) in HepG2 cell free culture (AID 720686)
[16] = qHTS assay to test for compound auto fluorescence at 460 nm (blue) in HepG2 cells (AID 720687)
Summary of the method: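 HepG2 cells in MEM with 10% FBS, attached overnight at 37 C, were exposed to compound or DMSO for 1 hr at 37 C, 5% CO2. Blue fluorescence was read at 405/460 nm, with triamterene as reference fluorophore.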

[17] = molecular target: Glucocorticoid receptor (Homo sapiens) (UniProt P04150); experiment: qHTS assay to identify small molecule agonists of the glucocorticoid receptor (GR) signaling pathway (AID 720691; active means well fitted activation curve with a large enough effect in the signal ratio in the repeat runs, not every such curve was filed as active; the % refers to the signal ratio)
Summary of the method: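 GR-bla HeLa cells carrying a GRE-driven beta-lactamase reporter, exposed to compounds for 18 h at 37 C. Reporter activation read as fluorescence after 2 h with LiveBLAzer B/G FRET substrate at room temperature.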

[18] = molecular target: Glucocorticoid receptor (Homo sapiens) (UniProt P04150); experiment: qHTS assay to identify small molecule antagonists of the glucocorticoid receptor (GR) signaling pathway (AID 720692; active means well fitted inhibition curve with a large enough effect in the signal ratio in the repeat runs, not every such curve was filed as active; the % refers to the signal ratio)
Summary of the method: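 GR-bla HeLa cells carrying a GRE-driven beta-lactamase reporter received compound after 4 h plating, then dexamethasone (5 nM final). After 18 h at 37C, the FRET substrate was loaded for 2 h at room temperature and fluorescence read.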

[19] = qHTS assay to identify small molecule antagonists of the glucocorticoid receptor (GR) signaling pathway - cell viability counter screen (AID 720693); further: nearly all actives have a fitted effect of over 55% in size
[20] = qHTS assay for identifying genotoxic compounds that show differential cytotoxicity against isogenic chicken DT40 cell lines with known DNA damage response pathways - wild type cell line (AID 743012); further: nearly all actives have a fitted effect of over 60% in size
Summary of the method: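 Wild-type DT40 cells (300/well) exposed to compounds for 40 hours at 37 C/5% CO2. Viability read by CellTiter-Glo luminescence after 30 min at room temperature.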

[21] = qHTS assay for identifying genotoxic compounds that show differential cytotoxicity against isogenic chicken DT40 cell lines with known DNA damage response pathways - Rad54/Ku70 mutant cell line (AID 743015); further: nearly all actives have a fitted effect of over 60% in size
[22] = qHTS assay to identify small molecule antagonists of the androgen receptor (AR) signaling pathway - cell viability counter screen (AID 743033; further: nearly all actives have a fitted effect of over 45% in size)
[23] = qHTS assay to identify small molecule antagonists of the androgen receptor (AR) signaling pathway using the MDA cell line - cell viability counter screen (AID 743041; further: nearly all actives have a fitted effect of over 45% in size)
Summary of the method: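 Same-well cytotoxicity was assessed by CellTiter-Fluor in MDA-kb2 AR-luc cells after 16 h of compound treatment under R1881 agonism.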

[24] = qHTS assay to identify small molecule antagonists of the thyroid receptor (TR) signaling pathway (AID 743065); further: nearly all actives have a fitted effect of over 55% in size
Summary of the method: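 GH3.TRE-Luc rat pituitary cells (two TREs driving luciferase) were dosed with compound, then stimulated with 1 nM T3 (final) for 23.5 h at 37 C. ONE-Glo luminescence was the read-out, with CellTiter-Fluor fluorescence as the cytotoxicity counter-screen.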

[25] = system: thyroid hormone receptor (rat, GH3 cells); experiment: qHTS assay to identify small molecule agonists of the thyroid receptor (TR) signaling pathway (AID 743066; calls by dose curve)
[26] = qHTS assay to identify small molecule antagonists of the estrogen receptor alpha (ER-alpha) signaling pathway - cell viability counter screen (AID 743074; calls by dose curve;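 further: HEK293 cells carrying ER-alpha-UAS-bla reporter stimulated with 17beta-estradiol; nearly all actives have a fitted effect of over 45% in size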)
[27] = qHTS assay to identify small molecule antagonists of the estrogen receptor alpha (ER-alpha) signaling pathway using the BG1 cell line - cell viability counter screen (AID 743081);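 further: compound given together with 17beta-estradiol as the ER stimulus; nearly all actives have a fitted effect of over 45% in size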
[28] = qHTS assay to identify small molecule that activate the aryl hydrocarbon receptor (AhR) signaling pathway - cell viability counter screen (AID 743086)
Summary of the method: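 HepG2-AhR-luc (HG2L7.5c1) cells, 4000/well, treated 24 h at 37 C with compound; viability measured as CellTiter-Fluor fluorescence after 30 min in the same wells as the luciferase read.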

[29] = qHTS assay to identify small molecule antagonists of the estrogen related receptor (ERR) signaling pathway from Tox21 library - cell viability counter screen (AID 1224834); further: nearly all actives have a fitted effect of over 30% in size
Summary of the method: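 ERR reporter cells, 2,000 per well, rested 6 h, then exposed to compound in DMSO for 17.5 hours at 37 C. Viability read as fluorescence after 30 min with CellTiter-Fluor.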

[30] = qHTS assay to identify small molecule antagonists of the estrogen related receptor signaling pathway with the pleiotropic PPARgamma coactivator (PGC) from Tox21 10K library - cell viability counter screen (AID 1224840; active means well fitted cell-killing curve with a large enough effect in the repeat runs, not every such curve was filed as active; further: nearly all actives have a fitted effect of over 40% in size)
Summary of the method: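 PGC/ERR cells (2,000/well) plated 6 h, then compound-treated for 17.5 h at 37 C. Viability measured by CellTiter-Fluor fluorescence after 30 min at 37 C, multiplexed with the pathway assay.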

[31] = qHTS assay to identify small molecule antagonists of the estrogen related receptor signaling pathway with the pleiotropic PPARgamma coactivator (PGC) from Tox21 10K library (AID 1224841; call rule not given here; further: actives are mostly falling curves and most rising ones were filed inactive; nearly all actives have a fitted effect of over 50% in size)
Summary of the method: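 PGC/ERR cell line, 2,000 cells/well, pre-incubated 6 hours at 37 C, then exposed to compounds for 18 hours at 37 C; luciferase read with One-Glo luminescence after 30 min at room temperature.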

[32] = qHTS assay to identify small molecule agonists of the estrogen related receptor signaling pathway with the pleiotropic PPARgamma coactivator (PGC) from Tox21 10K library (AID 1224842); further: nearly all actives have a fitted effect of over 15% in size
Summary of the method: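 PGC/ERR reporter cell line, 2,000 cells per well, incubated 6 h at 37 C before 23 nL compound in DMSO was added. After 18 h at 37 C, One-Glo luminescence read following 30 min at room temperature.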

[33] = qHTS assay to identify small molecule antagonists of the estrogen related receptor (ERR) signaling pathway from Tox21 library (AID 1224848); further: nearly all actives have a fitted effect of over 50% in size
Summary of the method: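 Luminescent reporter read-out (ONE-Glo) from NTP's ERR cell line after 18 h treatment at 37 C with DMSO-dissolved Tox21 compounds; cells pre-plated 6 h beforehand at 2,000 per well.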

[34] = qHTS assay to identify small molecule agonists of the estrogen related receptor (ERR) signaling pathway from Tox21 library (AID 1224849; calls by dose curve; further: nearly all actives have a fitted effect of over 15% in size); details: ERR reporter cell line, ONE-Glo luciferase, 18 h; at 92.4 µM (top of the series) unless noted
Summary of the method: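 ERR reporter cells (NTP line) pre-incubated 6 hours at 37 C, then exposed to compounds for 18 hours at 37 C. ONE-Glo luciferase luminescence was read after 30 minutes at room temperature.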

[35] = qHTS assay to identify small molecule antagonists of the estrogen receptor alpha (ER-alpha) signaling pathway using the BG1 cell line in the presence of 0.1 nM 17-beta-estradiol - cell viability counter screen (AID 1259241); further: nearly all actives have a fitted effect of over 40% in size
Summary of the method: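 Measures cytotoxicity alongside the ER-alpha antagonist readout: VM7Luc4E2 cells, charcoal-stripped serum, 0.1 nM 17beta-estradiol final, 22 hr compound incubation at 37C, CellTiter-Fluor fluorescence.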

[36] = qHTS assay to identify small molecule antagonists of the androgen receptor (AR) signaling pathway using the MDA cell line in the presence of 0.5 nM R1881 - cell viability counter screen (AID 1259242); further: nearly all actives have a fitted effect of over 45% in size
Summary of the method: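 MDA-kb2 cells (MMTV-luciferase, AR/GR responsive) were treated with compounds plus 0.5 nM R1881 (final) for 16 hr at 37C, 0% CO2. Viability was then read in the same wells as live-cell protease fluorescence (CellTiter-Fluor, 30 min).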

[37] = molecular target: Nuclear receptor subfamily 1 group I member 2 (Homo sapiens) (UniProt O75469); experiment: Human pregnane X receptor (PXR) small molecule agonists, qHTS assay (AID 1346982); further: nearly all actives have a fitted effect of over 35% in size
Summary of the method: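 PXR-Luc HepG2 reporter cells (CYP3A4-driven luciferase) in 5% charcoal-stripped FBS medium, plated 5 h before compound addition, then treated 24 h at 37C. Luciferase read by ONE-Glo luminescence after 30 min at room temperature.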

[38] = molecular target: Acetylcholinesterase (Homo sapiens) (UniProt P22303); experiment: Acetylcholinesterase (AChE) small molecule antagonists: colormetric cell-based qHTS assay (AID 1347395; calls by dose curve; further: nearly all actives have a fitted effect of over 30% in size)
Summary of the method: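 Neuroblastoma line SH-SY5Y supplied the enzyme; cells were preincubated with compound for 30 min at 37 C and 5% CO2. Acetylthiocholine with DTNB was then added for 90 min at 37 C, and thiocholine was measured by colour.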

[39] = molecular target: Acetylcholinesterase (Homo sapiens) (UniProt P22303); experiment: Acetylcholinesterase (AChE) small molecule antagonists: enzyme-based qHTS assay (AID 1347397; calls by dose curve; further: nearly all actives have a fitted effect of over 55% in size); details: Potency: AChE enzyme activity inhibition; outcome: AChE enzyme activity inhibition
Summary of the method: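 Enzyme inhibition was scored from DTNB-detected thiocholine formed by recombinant human AChE acting on acetylthiocholine. The 30 min compound preincubation and 10 min substrate reaction were both run at room temperature, with DMSO as vehicle control.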

[40] = molecular target: Acetylcholinesterase (Homo sapiens) (UniProt P22303); experiment: Acetylcholinesterase (AChE) small molecule antagonists: fluorescence cell-based qHTS assay (AID 1347398; calls by dose curve; further: nearly all actives have a fitted effect of over 50% in size); details: Potency: AChE activity; outcome: AChE activity
Summary of the method: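 Endogenous acetylcholinesterase of SH-SY5Y neuroblastoma cells is measured in situ. After overnight attachment and 30 min compound exposure, cells receive acetylthiocholine and Thiolite Green; fluorescence is read after 40 min at room temperature.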

[41] = molecular target: Acetylcholinesterase (Homo sapiens) (UniProt P22303); experiment: Acetylcholinesterase (AChE) small molecule antagonists: enzyme-based qHTS assay with human liver microsomes (AID 1347399; calls by dose curve; further: nearly all actives have a fitted effect of over 60% in size); details: Potency: qHTS inhibition; outcome: qHTS inhibition
Summary of the method: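 Recombinant human AChE (50 mU/mL in the enzyme mix) and human liver microsomes (0.25 mg/mL final) were preincubated with compound and NADPH (0.25 mg/mL final) for 30 min at 37 C. Acetylthiocholine/DTNB was then added; thiocholine was read colorimetrically after 10 min at room temperature.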
On the % scale 0 is the no-effect control and ±100 the full control effect.

Sequence of Acetylcholinesterase (Homo sapiens) (P22303 whole entry, looked up): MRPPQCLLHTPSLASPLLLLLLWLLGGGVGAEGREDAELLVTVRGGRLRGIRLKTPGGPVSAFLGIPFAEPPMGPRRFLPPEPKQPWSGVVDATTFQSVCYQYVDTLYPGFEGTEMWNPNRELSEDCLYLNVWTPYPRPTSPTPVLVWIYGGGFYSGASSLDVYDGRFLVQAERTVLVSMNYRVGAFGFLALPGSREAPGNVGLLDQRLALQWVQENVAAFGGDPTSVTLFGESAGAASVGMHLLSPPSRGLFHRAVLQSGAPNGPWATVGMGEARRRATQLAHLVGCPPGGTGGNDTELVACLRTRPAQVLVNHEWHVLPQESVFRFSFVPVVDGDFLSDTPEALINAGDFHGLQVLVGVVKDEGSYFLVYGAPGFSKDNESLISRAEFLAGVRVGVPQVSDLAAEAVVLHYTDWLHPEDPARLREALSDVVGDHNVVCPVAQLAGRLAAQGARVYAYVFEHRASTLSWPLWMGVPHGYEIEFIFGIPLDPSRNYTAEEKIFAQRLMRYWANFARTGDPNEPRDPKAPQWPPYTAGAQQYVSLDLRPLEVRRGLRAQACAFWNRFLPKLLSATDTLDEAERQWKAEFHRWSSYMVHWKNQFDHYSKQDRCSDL
Sequence of Glucocorticoid receptor (Homo sapiens) (P04150 whole entry, looked up): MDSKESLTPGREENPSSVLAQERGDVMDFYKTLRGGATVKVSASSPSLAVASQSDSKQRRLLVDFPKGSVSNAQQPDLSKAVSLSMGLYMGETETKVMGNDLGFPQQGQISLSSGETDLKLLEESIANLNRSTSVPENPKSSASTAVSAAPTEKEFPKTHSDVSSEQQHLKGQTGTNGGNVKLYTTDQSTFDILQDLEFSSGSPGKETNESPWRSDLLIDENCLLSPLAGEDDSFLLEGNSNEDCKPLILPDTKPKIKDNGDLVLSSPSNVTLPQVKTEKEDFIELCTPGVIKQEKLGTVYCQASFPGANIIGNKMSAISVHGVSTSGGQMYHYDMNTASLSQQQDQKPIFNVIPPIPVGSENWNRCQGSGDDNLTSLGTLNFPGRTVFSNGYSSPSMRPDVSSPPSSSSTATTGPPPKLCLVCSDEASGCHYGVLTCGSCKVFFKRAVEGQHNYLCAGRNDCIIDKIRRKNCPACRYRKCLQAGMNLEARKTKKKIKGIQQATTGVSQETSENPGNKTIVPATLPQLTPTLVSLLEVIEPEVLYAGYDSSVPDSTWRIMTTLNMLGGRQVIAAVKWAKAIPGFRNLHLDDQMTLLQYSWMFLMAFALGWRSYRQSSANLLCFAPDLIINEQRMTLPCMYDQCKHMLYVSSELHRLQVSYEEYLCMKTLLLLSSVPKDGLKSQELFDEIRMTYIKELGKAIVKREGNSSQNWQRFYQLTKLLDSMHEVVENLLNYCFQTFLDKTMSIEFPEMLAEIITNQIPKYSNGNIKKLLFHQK
Sequence of Nuclear receptor subfamily 1 group I member 2 (Homo sapiens) (O75469 whole entry, looked up): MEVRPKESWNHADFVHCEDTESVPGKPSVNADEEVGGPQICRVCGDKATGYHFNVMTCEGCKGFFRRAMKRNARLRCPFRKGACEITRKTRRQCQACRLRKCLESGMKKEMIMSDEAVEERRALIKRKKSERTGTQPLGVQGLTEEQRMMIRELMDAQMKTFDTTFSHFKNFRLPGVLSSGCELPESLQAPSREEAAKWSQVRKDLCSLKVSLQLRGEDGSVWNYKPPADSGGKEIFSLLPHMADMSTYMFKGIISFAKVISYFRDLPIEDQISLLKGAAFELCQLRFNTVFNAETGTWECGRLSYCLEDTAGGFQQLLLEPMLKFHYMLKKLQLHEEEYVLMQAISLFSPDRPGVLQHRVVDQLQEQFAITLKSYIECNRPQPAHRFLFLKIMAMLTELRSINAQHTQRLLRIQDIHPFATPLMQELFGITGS

O=C(O)/C=C/C(=O)O
inactive: Potency [1] | Potency [2] | Potency [3] | Potency [4] | Potency [5] | Potency [6] | outcome [7] | Potency [8] | Potency [9] | outcome [10] | Potency [11] | Potency [12] | Potency [13] | Potency [14] | Potency [15] | Potency [16] | Potency [17] | Potency [18] | Potency [19] | Potency [20] | Potency [21] | Potency [22] | Potency [23] | Potency [24] | Potency [25] | Potency [26] | Potency [27] | Potency [28] | Potency [29] | Potency [30] | Potency [31] | Potency [32] | Potency [33] | activity change, positive = activation [34] 4.47% and 1.26% | Potency [35] | Potency [36] | Potency [37] | Potency [38] | Potency [39] | Potency [40] | Potency [41]
